KDM4E inh = blocks human JMJD2E demethylase activity. AID 2147. B2RXH2. hit rate 1.6% among 230,000. JMJD2E catalytic domain, FDH-coupled NADH fluorescence (FDH is formaldehyde dehydrogenase). Potency, µM (doses to about 57.1 µM), for inactives: at the top dose activity change, negative = inhibition, actives largely listed as inhibitors; active = well fitted inhibition curve with a large enough effect, not every such curve was filed as active; inconclusive = small, poorly fitted or top-dose-only effect, or another doubt; inactive = no such curve, though single readings can be large or run the other way;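 also: 0% = wells with enzyme and -100% = buffer wells without enzyme; nearly all actives have a fitted effect of over 50% in size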
Target sequence (B2RXH2 1-337 limits assumed): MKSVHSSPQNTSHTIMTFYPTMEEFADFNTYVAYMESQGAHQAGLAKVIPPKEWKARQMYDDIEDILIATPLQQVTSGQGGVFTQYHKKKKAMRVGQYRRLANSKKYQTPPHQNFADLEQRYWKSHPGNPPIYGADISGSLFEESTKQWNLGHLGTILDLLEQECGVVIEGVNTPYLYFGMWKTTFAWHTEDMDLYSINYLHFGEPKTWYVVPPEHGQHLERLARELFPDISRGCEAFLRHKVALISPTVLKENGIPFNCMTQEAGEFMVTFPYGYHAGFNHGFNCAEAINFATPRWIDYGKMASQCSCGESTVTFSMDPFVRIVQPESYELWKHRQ
APEX1 inh = blocks human APE1 abasic DNA cleavage | hit rate 0.35% among 350,000 | Potency, µM (top dose mostly 65.8 µM), inactives show at the highest dose activity change, negative = inhibition, actives largely listed as inhibitors | P27695 | recombinant APE1, TAMRA/BHQ-2 abasic DNA cleavage fluorescence | AID 2517;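 also: plate controls were vehicle for no effect and reference inhibitor for full effect; nearly all actives have a fitted effect of over 55% in size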
Target sequence (P27695 whole entry, looked up): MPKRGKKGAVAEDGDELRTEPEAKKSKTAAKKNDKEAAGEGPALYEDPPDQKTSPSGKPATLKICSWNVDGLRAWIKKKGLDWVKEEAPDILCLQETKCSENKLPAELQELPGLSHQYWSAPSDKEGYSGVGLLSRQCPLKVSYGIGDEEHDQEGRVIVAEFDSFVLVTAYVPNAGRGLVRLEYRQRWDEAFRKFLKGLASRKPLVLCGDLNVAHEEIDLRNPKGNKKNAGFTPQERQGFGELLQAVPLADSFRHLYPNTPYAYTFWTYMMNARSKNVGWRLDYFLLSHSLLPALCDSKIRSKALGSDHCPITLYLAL
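Kinetic fluorescence read (525 ex/598 em nm, three reads 60 s apart) of AP-site incision; signal = third minus first read. Enzyme 0.75 nM, dual-labelled THF duplex 50 nM, compound preincubation 15 min RT.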
L3MBTL1 inh = inhibitors of human L3MBTL1; AlphaScreen L3MBTL1–H3K9me1 peptide binding; Potency, µM (doses to about 57.1 µM), without a hit: top-dose activity, negative = inhibition, actives largely listed as inhibitors; hit rate 0.66% among 230,000; AID 485360; also: nearly all actives have a fitted effect of over 60% in size
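Read-out is AlphaScreen signal from streptavidin donor and nickel chelate acceptor beads (10 ug/mL final each) bridging L3MBTL1 (50 nM) and biotinylated K9-monomethylated H3(1-15) peptide (75 nM), after 30 min compound exposure at room temperature.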
RECQ1 inh = blocks DNA unwinding by human RECQ1 | P46063 | RECQ1 DNA unwinding, red fluorescence kinetic read | Potency, µM (titrated, usually from 57.3 µM), for the others: at the highest dose activity, negative = inhibition, hits mostly inhibitors | hit rate 0.54% among 240,000;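 also: plate controls were vehicle for no effect and no enzyme for full effect; nearly all actives have a fitted effect of over 30% in size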
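RECQ1T1 50 nM; forked duplex (20 bp + 30-nt ss tails) 200 nM, ATP 2 mM final; pH 8.0, 2 mM MgCl2, 2.5 ug/ml poly(dI-dC); 15 min compound preincubation; discontinuous kinetic read over 2 h at RT.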
GCN5L2 inh = inhibitors of human GCN5L2 histone acetyltransferase. GCN5L2 HAT assay, ThioGlo1 CoA-SH fluorescence. AID 504327. Potency, µM (series often up to 58.9 µM), inactives show at the highest dose activity change, negative = inhibition, usual class: inhibitors. hit rate 0.21% among 390,000
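GCN5L2 (20 nM) in 50mM HEPES pH 7.5, 0.1mM EDTA, 0.01% Tween-20 preincubated 15 min with compounds at room temperature. Reaction started with H3(1-25) 75uM, acetyl-CoA 70uM, ThioGlo1 50uM; CoA-thiol fluorescence (Ex340/Em540) read at 0 and 20 min.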
BLM inh = inhibitors of human Bloom syndrome helicase BLM. P54132. recombinant BLM DNA unwinding, fluorescence dequenching. Potency, µM (series often up to 56.1 µM), for inactives: at the top dose activity change, negative = inhibition, hits mostly inhibitors. hit rate 0.2% among 350,000. AID 2528;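 also: plate controls were vehicle for no effect and no enzyme for full effect; nearly all actives have a fitted effect of over 35% in size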
An asterisk follows results filed as active; i = inactive; ? = inconclusive; . = no result given; ! = a repeat was not active; [ ] = another dose, or the depositor's remark. The sample as a whole holds a higher share of hits than the screen did. Unless noted, calls follow the shape of the dose curve; as a rule, active = well fitted curve in the direction sought with a large enough effect; inconclusive = small, poorly fitted or top-dose-only effect, or another doubt; inactive = no such curve, though single readings can be large; an effect the other way counts as inactive or inconclusive. Unless noted, % is scaled to controls: 0 for no effect and ±100 for the full control effect; potency is read from the fitted curve at half-maximal effect.

SMILES	KDM4E inh	APEX1 inh	L3MBTL1 inh	RECQ1 inh	GCN5L2 inh	BLM inh
CCc1ccc(N2CC(C(=O)N/N=C/c3cc([N+](=O)[O-])ccc3O)CC2=O)cc1 (centres undefined)	?	-3%	?	i	-8%	-1%
O=C(N/N=C/c1ccccn1)c1cc(-c2ccccc2)nc2ccccc12	25µM*	-3%	-24%	-8%	-5%	-6%
CCCn1c(Nc2nc3ccccc3n2C)nc2ccccc21	?	5%	18µM*	5%	-16%	-10%
CCN(CC)c1ccc2cc(C(=O)Nc3ccccn3)c(=O)oc2c1	4.5µM*	18%	10%	-14%	-15%	-1%
COc1cccc(Nc2ncc3nc(CCc4ccccc4)c(=O)n(CCC#N)c3n2)c1	.	17%	.	i	?	-1%
CCOc1cc(-c2nnc(SCC(=O)Nc3ccc(F)c(F)c3)nc2-c2ccc(OC)c(OCC)c2)ccc1OC	.	.	.	.	-8%	-6%
C=CC(C)(C)c1[nH]c2ccccc2c1C1=C(O)C(=O)C(c2c[nH]c3c(CC=C(C)C)cccc23)=C(O)C1=O	25µM*	20µM*	.	10µM*	16µM*	6.3µM*
O=C(CNC(c1ccccc1)c1ccccc1)Nc1ccccc1-c1ccccc1	-3%	-6%	3%	-4%	?	-7%
CCOc1ccc(NC2=C(OC)C(=O)c3ccccc3C2=O)cc1	14µM*	?	25µM*	1%	2%	-15%
Cc1ccc(-c2nn(-c3ccccc3)cc2C(=O)O)o1	?	?	2.8µM*	32µM*	?	1%
CC(C)(C)c1nc(SCC(=O)NCc2ccco2)c2ccccc2n1	-5%	-3%	-3%	4%	-7%	-7%
Cc1oc(-c2cccc(Cl)c2)nc1CSc1nnc(C)n2c1cc1occc12	.	.	.	.	-2%	-11%
Cc1cc(=O)oc2cc(OCC(=O)Nc3c(C(C)C)cccc3C(C)C)ccc12	.	.	.	.	-6%	-6%
CCOc1ccc2noc3c2c1C(=O)c1ccccc1-3	?	-4%	-12%	i	-22%	-6%
CC(C)(C)c1ccc(-c2nc(SCC(=O)Nc3ccc(Cl)cc3)[nH]c(=O)c2C#N)cc1	.	.	.	.	35µM*	?
[O-]/C(=C(\C(=S)NCc1ccco1)[n+]1ccccc1)c1ccccc1Br	5%	-1%	-2%	5%	66%	-15%
COc1ccc(C(=O)Oc2c(Sc3ccccc3)c(C)nn2-c2ccccc2)cc1OC	.	.	.	.	-1%	-9%
CCOCC(=O)Nc1ccc(-c2cn3cccnc3n2)cc1	?	-19%	0%	7%	35µM*	-3%
Cc1cc(C)c(S(=O)(=O)/N=C2/C=C(SCC(=O)O)C(=O)c3ccccc32)cc1C	?	?	.	?	-29%	32µM*
COc1ccc(-c2cc(C(F)(F)F)nc(SCCC(=O)Nc3cc(C)on3)n2)cc1	22µM*	1%	.	-8%	.	5%
COc1ccc(OC)c(C2=C/C(=C/c3ccccn3)C(=O)O2)c1	25µM*	-3%	.	?	-9%	0%
O=C(NNC(=O)c1cc(O)c(O)c(O)c1)NC1CCCCC1	7.1µM*	5%	-18%	i	-9%	-9%
CSCC[C@H](NC(=O)[C@H](CC(C)C)NC(=O)CNC(=O)[C@H](Cc1ccc(O)cc1)NC(=O)[C@H](Cc1ccccc1)NC(=O)[C@H](CCCCN)NC(=O)[C@H](CC(N)=O)NC(=O)[C@@H]1CCCN1C(=O)[C@H](CC(=O)O)NC(=O)[C@H](C)NC(=O)[C@@H]1CCC(=O)N1)C(N)=O	.	10%	.	0%	0%	4%
COc1ccccc1N(CC(=O)NCc1ccco1)S(=O)(=O)c1ccc(C)cc1	.	21µM*	.	.	-25%	-30%
Cc1sc2ncnc(N/N=C/c3ccccc3O)c2c1C	25µM*	-9%	?	-3%	-10%	-8%
SMILES	KDM4E inh	APEX1 inh	L3MBTL1 inh	RECQ1 inh	GCN5L2 inh	BLM inh
CCOC(=O)c1c(C)n(-c2ccc(C)cc2)c2ccc(OCC(O)CNCC3CCCO3)cc12 (centres undefined)	28µM*	-10%	.	i	-9%	-3%
O=C(O)CCNc1ccc(NCCC(=O)O)c2c1C(=O)c1ccccc1C2=O	.	6.7µM*	.	.	-15%	?
COc1ccc(/C=C2\COc3ccccc3C2=O)cc1OC	0%	6%	-1%	i	-10%	-3%
CC(C)(C)n1ncc2c(=O)n(Cc3ccc(SC(F)(F)F)cc3)cnc21	.	-7%	.	.	.	.
COc1cc(-c2cc(OC)c3c(C)oc(C)c3c(=O)c2)ccc1OC(=O)c1ccccc1C	.	.	.	.	-4%	-7%
O=C(CNC(=O)N1CC(=O)Nc2ccccc21)NCCc1cccc(F)c1	.	-4%	.	.	-3%	4%
Cc1cn(C)c(CC(=O)N2CCN(c3cccc(C(F)(F)F)c3)CC2)c1C(=O)O	.	.	.	.	0%	0%
CC(=O)c1cccc(CN2CCCC(C(=O)Nc3ccc(-c4ccco4)cc3)C2)c1 (centres undefined)	.	2%	.	.	-29%	-6%
O=C1c2c(O)ccc([N+](=O)[O-])c2C(=O)c2c([N+](=O)[O-])ccc(O)c21	.	?	.	-29%	.	.
Nc1ccc2cc3ccc(N)cc3nc2c1	.	.	.	.	?	-26%
C=CCn1c(CNc2ccccc2)nnc1SCC(=O)N/N=C/c1ccc(O)cc1O	22µM*	1%	-9%	-5%	-19%	-2%
CCCSc1nnc(NC(=O)CSc2sc3c(O)cc(=O)[nH]c3c2C#N)s1	.	64%[12.4 µM]	.	.	?	22µM*
CC(Cc1ccc(O)c(O)c1)(NN)C(=O)O (centres undefined)	2.2µM*	23%	.	i	.	7%
CCC(C)(C)NC(=O)c1cc(S(=O)(=O)N2CCc3ccccc32)cn1C	.	-4%	3%	.	-15%	-1%

Compound activity deposited in PubChem BioAssay by National Center for Advancing Translational Sciences (NCATS).
